# Measurements taken from PubChem BioAssay (NCI).
# Compounds without any hit were thinned out: in the full panel of roughly 79,000, 15% have a hit. A number with no mark means an inactive call. Activity calls are given as the source filed them. Cut-off read from the data, not from the text of the source: active = growth inhibition above about 70%; inactive = the rest.
# Columns and labels:
# [1] = NCI Yeast Anticancer Drug Screen. Data for the rad52 strain (AID 147);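 note: 0% = growth of vehicle-treated control cultures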; details: S. cerevisiae rad52 mutant growth inhibition, hits give high values
# In short: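 Inhibition of yeast growth, referenced to vehicle controls, was the measured output for a strain with defective DNA damage repair.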
# [2] = NCI Yeast Anticancer Drug Screen. Data for the wt1 strain (AID 149);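 note: 0% = growth of vehicle-treated wt1 cultures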; details: S. cerevisiae wt1 strain (SPY 50644) growth inhibition, hits give high values
# In short: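 Yeast wt1 strain exposed to compounds; growth inhibition measured relative to vehicle-treated controls.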
# [3] = NCI Yeast Anticancer Drug Screen. Data for the rad50EPP+ strain (AID 151);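 note: 0% = growth of vehicle-treated control cultures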; details: S. cerevisiae rad50 mutant strain, hits give high values
# In short: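 Genetically defined yeast (rad50EPP+, DNA damage repair alteration) is grown with compound, and inhibition of growth is expressed relative to vehicle-treated controls.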
# [4] = NCI Yeast Anticancer Drug Screen. Data for the mgt1 strain (AID 153); details: S. cerevisiae mgt1 mutant growth inhibition, hits give high values
# In short: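 In the mgt1 strain, test compounds were added and growth inhibition was determined relative to vehicle-treated controls.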
# [5] = NCI Yeast Anticancer Drug Screen. Data for the rad50 strain (AID 155);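 note: 0% = growth of vehicle-only cultures of the same strain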; details: S. cerevisiae rad50 strain growth inhibition, hits give high values
# In short: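 Yeast carrying a defined DNA repair defect were exposed to test compounds, and growth was compared with vehicle-treated controls to give percent inhibition.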
# [6] = NCI Yeast Anticancer Drug Screen. Data for the mec2-1 strain (AID 157); details: S. cerevisiae mec2-1 strain, hits give high values
# In short: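 Each compound was tested on mec2-1 yeast, a strain altered in DNA damage repair or cell cycle control. Growth inhibition is reported relative to vehicle.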
# [7] = NCI Yeast Anticancer Drug Screen. Data for the rad14 strain (AID 159);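 note: 0% = growth of vehicle-treated control cultures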; details: S. cerevisiae rad14 strain growth inhibition, hits give high values
# In short: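 Yeast cells carrying a defined DNA-repair defect were exposed to compounds, and growth inhibition was calculated relative to vehicle-treated control cultures.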
# [8] = NCI Yeast Anticancer Drug Screen. Data for the sgs1 mgt1 strain (AID 161);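 note: 0% = growth of cultures given vehicle only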; details: S. cerevisiae sgs1 mgt1 strain, hits give high values
# In short: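 Mutant yeast exposed to compound; growth scored against vehicle-only wells.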
# [9] = NCI Yeast Anticancer Drug Screen. Data for the CLN2oe strain (AID 163);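 note: 0% = growth of vehicle-only control cultures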; details: S. cerevisiae CLN2oe strain, hits give high values
# In short: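 First, the altered yeast strain was treated with each compound; second, its growth was measured; finally, inhibition was derived by comparison with vehicle controls.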
# [10] = NCI Yeast Anticancer Drug Screen. Data for the cln2 rad14 strain (AID 165);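 note: 0% = growth equal to vehicle treated cultures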; details: S. cerevisiae cln2 rad14 strain, hits give high values
# In short: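 Test compounds were added to cln2 rad14 yeast cultures; inhibition of growth was then determined by comparison with vehicle treatment.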
# [11] = NCI Yeast Anticancer Drug Screen. Data for the bub3 strain (AID 167); details: S. cerevisiae bub3 mutant strain, hits give high values
# In short: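 Compounds were applied to a genetically altered yeast strain carrying a cell-cycle control defect. Growth inhibition was scored against vehicle-treated controls.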
# [12] = NCI Yeast Anticancer Drug Screen. Data for the wt2 strain (AID 169);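 note: 0% = growth of vehicle-treated yeast cultures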; details: S. cerevisiae wt2 strain growth inhibition, hits give high values
# In short: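 The panel's yeast strains carry defined changes in DNA repair or cell cycle genes. Each strain is grown with compound, and growth loss is scored relative to vehicle.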
# [13] = NCI Yeast Anticancer Drug Screen. Data for the mlh1 strain (AID 171);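 note: 0% = growth of vehicle-treated control cultures of the same strain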; details: S. cerevisiae mlh1 strain growth inhibition, hits give high values
# In short: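 Inhibition values reflect reduced yeast growth in the presence of compound, referenced to vehicle controls, using a strain chosen for its alteration in DNA repair or cell cycle control.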
# [14] = NCI Yeast Anticancer Drug Screen. Data for the sgs1 strain (AID 173);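 note: 0% = growth of vehicle-only control cultures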; details: S. cerevisiae sgs1 mutant, hits give high values
# In short: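 Vehicle-treated cultures served as reference for growth inhibition of a yeast strain altered in DNA damage repair or cell cycle control after compound exposure.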
# [15] = NCI Yeast Anticancer Drug Screen. Data for the mlh1 rad18 strain (AID 175); details: S. cerevisiae mlh1 rad18 strain growth inhibition, hits give high values
# In short: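 Inhibition values reflect reduced growth of mutant yeast versus vehicle-treated controls following compound exposure; the mutations affect DNA damage repair.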
# [16] = NCI Yeast Anticancer Drug Screen. Data for the rad18 strain (AID 177); details: S. cerevisiae rad18 mutant growth inhibition, hits give high values
# In short: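 Steps: expose repair-mutant yeast to compound; measure growth; express as inhibition relative to vehicle control.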
# [17] = at 5.0 µM (retest, dose inferred, filed as 0.5)
# [18] = at 50.0 µM (retest, dose inferred, filed as 5.0)
smiles,measurement,setting,value
N/C(=N/N=C/c1cc(Br)cc(Br)c1O)NO,growth inhibition,[1]; at 1.2 µM,-37%
same,growth inhibition,[1]; at 3.7 µM,-26%
same,growth inhibition,[1]; at 11.0 µM,17%
same,growth inhibition,[1]; at 33.0 µM,90% (active)
same,growth inhibition,[1]; at 100.0 µM,97% (active)
same,growth inhibition,[2]; at 1.2 µM,-94%
same,growth inhibition,[2]; at 3.7 µM,-40%
same,growth inhibition,[2]; at 11.0 µM,-13%
same,growth inhibition,[2]; at 33.0 µM,90% (active)
same,growth inhibition,[2]; at 100.0 µM,98% (active)
same,growth inhibition,[3]; at 1.2 µM,-27%
same,growth inhibition,[3]; at 3.7 µM,-24%
same,growth inhibition,[3]; at 11.0 µM,-6%
same,growth inhibition,[3]; at 33.0 µM,28%
same,growth inhibition,[3]; at 100.0 µM,73% (active)
same,growth inhibition,[4]; at 1.2 µM,-36%
same,growth inhibition,[4]; at 3.7 µM,-27%
same,growth inhibition,[4]; at 11.0 µM,66%
same,growth inhibition,[4]; at 33.0 µM,95% (active)
same,growth inhibition,[4]; at 100.0 µM,98% (active)
same,growth inhibition,[5]; at 1.2 µM,-39%
same,growth inhibition,[5]; at 3.7 µM,-34%
same,growth inhibition,[5]; [17],-1%
same,growth inhibition,[5]; at 11.0 µM,6%
same,growth inhibition,[5]; at 33.0 µM,90% (active)
same,growth inhibition,[5]; [18],99% (active)
same,growth inhibition,[5]; at 50.0 µM,96.1% (active)
same,growth inhibition,[5]; at 100.0 µM,97% (active)
same,growth inhibition,[6]; at 1.2 µM,-89%
same,growth inhibition,[6]; at 3.7 µM,-62%
same,growth inhibition,[6]; [17],13%
same,growth inhibition,[6]; at 11.0 µM,-6%
same,growth inhibition,[6]; at 33.0 µM,87% (active)
same,growth inhibition,[6]; [18],99% (active)
same,growth inhibition,[6]; at 50.0 µM,85.8% (active)
same,growth inhibition,[6]; at 100.0 µM,96% (active)
same,growth inhibition,[7]; at 1.2 µM,-19%
same,growth inhibition,[7]; at 3.7 µM,-1%
same,growth inhibition,[7]; at 11.0 µM,82% (active)
same,growth inhibition,[7]; at 33.0 µM,97% (active)
same,growth inhibition,[7]; at 100.0 µM,98% (active)
same,growth inhibition,[8]; [17],10%
same,growth inhibition,[8]; [18],99% (active)
same,growth inhibition,[8]; at 50.0 µM,97.8% (active)
same,growth inhibition,[9]; at 1.2 µM,-6%
same,growth inhibition,[9]; at 3.7 µM,-11%
same,growth inhibition,[9]; at 11.0 µM,25%
same,growth inhibition,[9]; at 33.0 µM,95% (active)
same,growth inhibition,[9]; at 100.0 µM,98% (active)
same,growth inhibition,[10]; [17],7%
same,growth inhibition,[10]; [18],99% (active)
same,growth inhibition,[10]; at 50.0 µM,92.3% (active)
same,growth inhibition,[11]; at 1.2 µM,-40%
same,growth inhibition,[11]; at 3.7 µM,-60%
same,growth inhibition,[11]; [17],-5%
same,growth inhibition,[11]; at 11.0 µM,44%
same,growth inhibition,[11]; at 33.0 µM,93% (active)
same,growth inhibition,[11]; [18],99% (active)
same,growth inhibition,[11]; at 50.0 µM,87% (active)
same,growth inhibition,[11]; at 100.0 µM,97% (active)
same,growth inhibition,[12]; at 1.2 µM,-2%
same,growth inhibition,[12]; at 3.7 µM,-9%
same,growth inhibition,[12]; at 11.0 µM,35%
same,growth inhibition,[12]; at 33.0 µM,94% (active)
same,growth inhibition,[12]; at 100.0 µM,98% (active)
same,growth inhibition,[13]; at 1.2 µM,-78%
same,growth inhibition,[13]; at 3.7 µM,-40%
same,growth inhibition,[13]; at 11.0 µM,58%
same,growth inhibition,[13]; at 33.0 µM,93% (active)
same,growth inhibition,[13]; at 100.0 µM,97% (active)
same,growth inhibition,[14]; at 1.2 µM,-35%
same,growth inhibition,[14]; at 3.7 µM,-28%
same,growth inhibition,[14]; at 11.0 µM,59%
same,growth inhibition,[14]; at 33.0 µM,93% (active)
same,growth inhibition,[14]; at 100.0 µM,96% (active)
same,growth inhibition,[15]; [17],16%
same,growth inhibition,[15]; [18],99% (active)
same,growth inhibition,[15]; at 50.0 µM,98.7% (active)
same,growth inhibition,[16]; at 1.2 µM,-30%
same,growth inhibition,[16]; at 3.7 µM,-20%
same,growth inhibition,[16]; at 11.0 µM,75% (active)
same,growth inhibition,[16]; at 33.0 µM,94% (active)
same,growth inhibition,[16]; at 100.0 µM,97% (active)
